The list is not random: actives were taken first. Their share in the collection is about 6.6%.
KB-V1 MDR tox: qHTS assay for MDR1-selective chemotherapeutics: Primary screen using the drug-selected MDR subline cells KB-V1; 400,000 compounds, 3.4% hits; KB-V1 MDR cells viability, CellTiter-Glo, 72 h; Potency, µM (doses to about 46.1 µM), actives largely listed as cytotoxic; AID 1347076, 2019; also: % is scaled to controls: 0 for no effect and ±100 for the full control effect; nearly all actives have a fitted effect of over 60% in size
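Compound-treated KB-V1 multidrug-resistant cells, 72 h, 37 degrees C; viability by CellTiter-Glo. Fitted qHTS curves give the values.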
KB-3-1 tox: qHTS assay for MDR1-selective chemotherapeutics: Primary screen using the parental adenocarcinoma cell KB-3-1; Potency, µM (top dose mostly 46.1 µM), most hits filed as cytotoxic; AID 1347075, 2019; 400,000 compounds, 1.4% hits; KB-3-1 viability, CellTiter-Glo ATP luminescence, 72 h; also: % is scaled to controls: 0 for no effect and ±100 for the full control effect; nearly all actives have a fitted effect of over 60% in size
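Screening of KB-3-1 cells (DMEM, 10% FBS, phenol-red free) ran from lowest to highest compound concentration; after 72 h at 37 °C viability was read luminescently and curves fitted.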
SW480 rerep: A quantitative high throughput screen for small molecules that induce DNA re-replication in SW480 colon adenocarcinoma cells; AID 624297, 2012; 340,000 compounds, 1.8% hits; Potency, µM (titrated, usually from 46.1 µM), inactives show at the top dose re-replication activation, hits mostly activators; SW480 DNA re-replication, Hoechst DNA content imaging, 48 h; also: % of control where 0% means no effect; nearly all actives have a fitted effect of over 55% in size
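Readout is total intensity of Hoechst-stained nuclei, excited at 405 nm and collected at 500-530 nm. Compound treatment lasted 48 hr at 37 C in 5% CO2 before staining.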
MCF10A rereplic: A quantitative high throughput screen for small molecules that induce DNA re-replication in MCF 10a normal breast cells | Potency, µM (series often up to 46.1 µM), for the others: at the highest dose activity, positive = re-replication, usual class: activators | 350,000 compounds, 2.9% hits | MCF 10A DNA re-replication, Hoechst nuclear intensity, 48 h | AID 624296, 2012; also: % of control where 0% means no effect; nearly all actives have a fitted effect of over 50% in size
RGS4 inh: Inhibitors of Regulator of G Protein Signaling (RGS) 4: qHTS | Transcreener GDP fluorescence polarization, RGS4-accelerated GTP hydrolysis | Potency, µM (doses to about 114 µM), inactives show top-dose activity change, negative = inhibition, hits mostly inhibitors | 390,000 compounds, 0.039% hits | AID 504845, 2011; also: % is scaled to controls: 0 for no effect and ±100 for the full control effect; nearly all actives have a fitted effect of over 75% in size
Target sequence (P49798 whole entry, looked up): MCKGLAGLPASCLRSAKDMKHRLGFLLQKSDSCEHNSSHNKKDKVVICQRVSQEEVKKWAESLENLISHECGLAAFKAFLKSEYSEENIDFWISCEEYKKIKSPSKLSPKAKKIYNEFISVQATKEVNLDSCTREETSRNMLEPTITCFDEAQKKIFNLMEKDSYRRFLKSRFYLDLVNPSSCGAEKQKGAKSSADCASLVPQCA
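MLSMR compounds (23 nl, pin-transferred) preincubated 10 min at room temperature with a 500nM (2x) first reagent, then RGS4 at 900nM (2x) plus Transcreener GDP mix added; fluorescence polarization (620/688 nm) read before and after 90 min at 30 °C.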
PTAP TSG101 blk: qHTS Assay for Iinhibitors of HIV-1 Budding by Blocking the Interaction of PTAP/TSG101; Potency, µM (highest dose often 115 µM), without a hit: at the highest dose activity change, negative = inhibition, usual class: inhibitors; 340,000 tested, under 10 active; Fluorescence polarization, FITC-PTAP peptide / Tsg101 binding; active = well fitted inhibition curve with a large enough effect in the main read-out, with a control signal flat, not every such curve was filed as active; inconclusive = small, poorly fitted or top-dose-only effect, or effect the other way, or a change in a side signal; inactive = no such curve, though single readings can be large or run the other way; also: % of control where 0% means no effect
Target sequence (Q99816 whole entry, looked up): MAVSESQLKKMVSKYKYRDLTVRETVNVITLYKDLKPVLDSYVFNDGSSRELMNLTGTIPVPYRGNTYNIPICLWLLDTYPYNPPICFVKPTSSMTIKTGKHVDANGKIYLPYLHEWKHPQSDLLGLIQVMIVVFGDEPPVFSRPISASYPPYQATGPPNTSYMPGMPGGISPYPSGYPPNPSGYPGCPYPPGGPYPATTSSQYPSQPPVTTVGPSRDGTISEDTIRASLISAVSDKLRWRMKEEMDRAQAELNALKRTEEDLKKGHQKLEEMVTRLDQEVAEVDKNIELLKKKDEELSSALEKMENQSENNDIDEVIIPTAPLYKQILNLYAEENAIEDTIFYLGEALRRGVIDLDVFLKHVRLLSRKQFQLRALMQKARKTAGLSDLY
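Fluorescence polarization binding of Tsg101 binding domain (10 uM final) to FITC-labeled PTAP peptide (50 nM final) in HEPES pH 7.5 buffer with NaCl, Tween 20, EDTA, TCEP. Compounds added before peptide; binding 20 min at RT.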
* = called active by the depositor; i = inactive; ? = inconclusive; . = no result shown; ! = not active in a repeat; [ ] = another dose, or the depositor's remark. Unless noted, calls follow the shape of the dose curve; as a rule, active = well fitted curve in the direction sought with a large enough effect; inconclusive = small, poorly fitted or top-dose-only effect, or another doubt; inactive = no such curve, though single readings can be large; an effect the other way counts as inactive or inconclusive. Potency is read from the fitted curve at half-maximal effect.

SMILES | KB-V1 MDR tox | KB-3-1 tox | SW480 rerep | MCF10A rereplic | RGS4 inh | PTAP TSG101 blk
Cc1nc2ccc(Nc3nc4cc(S(=O)(=O)N5CCOCC5)ccc4o3)cc2s1 | i | i | 18µM* | ? | -24%[11.4 µM] | -3%
CC(C)(O)[C@@H]1C2OC(=O)[C@@H]1[C@]1(O)C[C@H]3O[C@]34C(=O)O[C@H]2[C@]14C | . | . | . | . | 300%[56.9 µM] | .
O=C(COC(=O)Cc1ccccc1)Nc1cc(S(=O)(=O)N2CCCCC2)ccc1Cl | i | i | -4% | 1% | -37% | 3%
CN1CCN(Cc2ccccc2Sc2ccccc2)CC1 | 21µM* | i | ? | ? | 15% | -2%
CN(Cc1cccc(-c2ccncc2)c1)C(=O)Oc1ccccc1Cl | i | 15µM* | . | . | . | .
O=C(c1cccs1)c1cn(Cc2ccccc2Cl)c2ccccc12 | 7.3µM* | i | -5% | 17% | -2% | -4%
CCCCCn1c(=O)c(C(=O)NCc2ccco2)c(O)c2ccccc21 | 21µM* | i | 1% | 12% | -14% | -1%
COc1ccc(CC2C(=O)NC(C)C(=O)N(C)C3C(=O)N(C)C(Cc4ccc(O)c(c4)Oc4ccc(cc4)C3O)C(=O)NC(C)C(=O)NC(C)C(=O)N2C)cc1 (configuration not stated) | i | 0.16µM* | ? | 0.26µM* | 26% | -4%
N[C@@H](Cc1cc(Br)c(O)c(Br)c1)C(=O)O | . | . | -13% | 18µM* | . | .
N#Cc1c(Br)n(C2OC(CO)C(O)C2O)c2ncnc(N)c12 (configuration not stated) | ? | ? | ? | ? | -31% | -6%
N#CC1=C(N)Oc2c(c(=O)sc3ccccc23)C1c1ccncc1 (configuration not stated) | i | ? | 13µM* | 21µM* | -40% | -4%
COC1CC2C=C(C)C=CC=CC(=O)NC(c3ccccc3)CC=CCCC(O)CC(=O)C2=C1O (configuration not stated) | 5.8µM* | 5.8µM* | . | . | . | .
O=c1oc(Cl)c(Cl)c2ccccc12 | i | i | -5% | 0% | 11µM*! | -4%
C[C@]12CCC(=O)C=C1CCC1C2CC[C@@]2(C)C1CC[C@]2(C)O (some centres not stated) | ? | i | ? | 15% | -9% | -9%
Cn1c(=O)n(C)c2cc(CNCCc3ccc(F)cc3)ccc21 | i | i | . | . | 15% | .
C[C@H]1O[C@@H](O[C@H]2[C@@H](O)C[C@H](O[C@H]3[C@@H](O)C[C@H](O[C@H]4CC[C@]5(C)C6CC[C@]7(C)[C@@H](C8=CC(=O)OC8)CC[C@]7(O)C6CC[C@@H]5C4)O[C@@H]3C)O[C@@H]2C)C[C@H](O)[C@@H]1O (some centres not stated) | . | . | . | . | i | .
NCC(CP(=O)(O)O)c1ccc(Cl)cc1 (configuration not stated) | . | . | . | . | -1%[56.9 µM] | .
CNC(=O)O/N=C/C(C)(C)S(C)=O (configuration not stated) | i | i | . | . | . | .
CCOC(OCC)P(=O)(O)CCCN | . | . | . | . | -40%[56.9 µM] | .
OCCO | i | i | -48% | -6% | -6% | 2%
COCCOC(=O)c1c(N)n(Cc2ccco2)c2nc3ccccc3nc12 | i | i | 0% | -2% | -52% | -4%
CN1/C(=C\C=C2C(=O)NC(=O)NC2=O)C(C)(C)c2ccccc21 | ? | 5.2µM* | 8% | 12% | -6% | ?
NC(CP(=O)(O)O)C(=O)O (configuration not stated) | . | . | . | . | 10%[56.9 µM] | .
CC[C@H](C)[C@@H]1NC(=O)CNC(=O)c2csc(n2)[C@H](C(C)(C)O)OC(=O)C(C)(C)[C@H](CCCC(C)(Cl)Cl)OC(=O)c2csc1n2 | 13µM* | 0.46µM* | . | . | . | .
COC(=O)C[C@](O)(CCCC(C)(C)O)C(=O)O[C@@H]1C(OC)=C[C@]23CCCN2CCc2cc4c(cc2[C@H]13)OCO4 | . | . | 26% | ? | i | .
SMILES | KB-V1 MDR tox | KB-3-1 tox | SW480 rerep | MCF10A rereplic | RGS4 inh | PTAP TSG101 blk
C[n+]1c2cc(N)ccc2cc2ccc(N)cc21 | 16µM* | 10µM* | -158% | 3% | -7% | ?
CCOC(=O)c1c(C=O)c2ccccc2n1Cc1ccccc1 | 21µM* | ? | ? | ? | 7% | -2%
C=CC[N+]1(C)CCC23c4c5ccc(O)c4O[C@H]2C(=O)CC[C@@]3(O)C1C5 (some centres not stated) | . | . | 10% | 0% | . | .
CCN(c1ccc(C)cc1C)S(=O)(=O)c1nnc(NC(=O)c2ccco2)s1 | i | i | ? | 21µM* | 25% | -12%
NC(=O)c1c(Br)n(C2OC(CO)C(O)C2O)c2ncnc(N)c12 (configuration not stated) | 9.2µM* | 4.1µM* | ? | 2.3µM* | 5% | -1%
CC(Cc1ccccc1Sc1ccccc1)N(C)C (configuration not stated) | i | i | ? | 9% | 12% | -3%
CC(C)CC(NC(=O)C1CCCCC1)C(=O)N1CCC2(CC1)OCCO2 (configuration not stated) | 10µM* | i | -8% | -1% | 5% | 4%
O=C(Nc1ccncc1)c1cccn(Cc2ccccc2)c1=O | 5.8µM* | ? | 11% | 0% | -7% | -4%
CN1CCN(c2ccc([N+](=O)[O-])c3no[n+]([O-])c23)CC1 | ? | ? | ? | 2.3µM* | -26% | ?
CC1CCC(C(C)C)C(OC(=O)Cn2c(COc3ccccc3)[n+](C)c3ccccc32)C1 (configuration not stated) | i | 23µM* | 0% | ? | 4% | -1%
ClCCN(CCCl)c1ccc(/C=C/c2sc3ccccc3[n+]2CCCCI)cc1 | i | ? | . | . | . | .
COC1C(O)C(C)OC(OC2CCC3(C)C(CCC4C3C(O)CC3(C)C(C5=CC(=O)OC5)CCC43O)C2)C1O (configuration not stated) | 0.18µM* | 0.21µM* | 1.3µM* | 0.26µM* | -8% | 1%
Nc1c(C(=O)OCC2CCCO2)c2nc3ccccc3nc2n1Cc1cccs1 (configuration not stated) | i | ? | 9% | ? | 13% | -5%
CCON=O | . | . | 0.94µM* | 0% | . | .
CCCCn1c(=O)c(C(=O)Nc2ncccc2C)c(O)c2ccccc21 | ? | ? | 4% | -8% | -13% | -1%
COc1cccc(/C=N/NC(=O)c2c(C)nc3ccc(Br)cn23)c1 | i | i | ? | 1% | -7% | -4%

High-throughput results deposited in PubChem BioAssay by National Center for Advancing Translational Sciences (NCATS).
